Our source for the Potency values is PubChem BioAssay AID2035 (National Center for Advancing Translational Sciences (NCATS), 2009).

Structures are written as SMILES. The list shows a part of the results. Where a call stands in place of a potency, no number is given. The source made the active and inactive calls. Calls come from the whole dose curve; as a rule, active = well fitted inhibition curve with a large enough effect; inconclusive = small, poorly fitted or top-dose-only effect; inactive = flat fitted curve, though single readings scatter.

The nature of the experiment: Confirmatory Assay for Inhibitors of Human Galactokinase (GALK): Phenol-HRP redox assay counterscreen. As to conditions: Phenol red-HRP H2O2 redox cycling, absorbance 600 nm; series mostly up to 115 µM. The source says: NIH Molecular Libraries Probe Production Centers Network [MLPCN] NIH Chemical Genomics Center [NCGC] MLPCN Grant: R03 MH085689-01 Assay Submitter (PI): Kent Lai (University of Utah School of Medicine, 50 N Mario Capecchi Drive, Salt Lake City, UT 84132) NCGC Assay Overview: One mM dithiothreitol (DTT) was used as a reducing agent to maintain the galactokinase (GALK) enzyme in its active form in the GALK qHTS screen (AID: 1868). However, it has been shown that in the presence of DTT a number of compounds also undergo redox recyling, generating a significant amount of H2O2 that can oxidize crucial cysteine residues in the enzyme, leading to and a false-positive result. To evaluate and flag redox recycling compounds for compounds re-acquired from the qHTS screen, an endpoint colorimetric assay developed by Johnston et al. was adopted and optimized for a 1536-well plate format. In brief, the assay detects the presence of H2O2 by following the change in absorbance at 600 nm due to oxidation of phenol red (Sigma, cat# 114537) catalyzed by horseradish peroxidase (HRP; Invitrogen). A stop reagent, 1N NaOH was added prior to reading the absorbance. DMSO and different concentrations of hydrogen peroxide (Sigma, cat# 216763) in the GALK buffer were used as negative and positive controls respectively.
NCGC Assay Protocol Summary: Two uL/well of GALK buffer (20mM HEPES pH8.0, 5 mM MgCl2, 60 mM NaCl, 1 mM DTT, 0.01% BSA final concentration) was dispensed into a 1536-well assay plates (Greiner, black clear bottom plates) with Aurora Discovery BioRAPTR Flying Reagent Dispenser (FRD; Beckton-Dickenson). Compound and control solutions (23 nL each) were transferred to the assay plate in their respective wells using Kalypsys pin tool equipped with a 1536-pin tool head and incubated at room temperature for 30 min. Presence of H2O2 produced by redox cycling compounds was detected by adding 2 uL/well phenol red - HRP detection reagent ([…] phenol red in 1x Hanks Balanced Salt Solution, 25 U/mL HRP final concentrations). After 15 min of room temperature incubation, the reaction was stopped by adding 2 uL/well 1N NaOH and incubated for an additional 1 hr at room temperature. The absorbance at 600 nm was measured using the ViewLux plate reader (Perkin Elmer, Waltham, MA) with 6000 light energy, 2 sec exposure, and 2x binning instrument settings.
With `N#C/C(=C(/O)Cc1cccc2ccccc12)c1nc2ccccc2s1`, the Potency entry is “inactive”.

In the case of `CCS(=O)(=O)C1=NSC2=NC(=O)/C(=C\c3ccc(OS(=O)(=O)c4ccccc4)cc3)C(=N)N21`, the Potency entry is “inactive”. Turning to `N#Cc1c(N2CCCCC2)nc(N)c2c(N)nc(SCC(=O)O)cc12`, the Potency was 18.8 µM (active). The entry for `COc1cccc2cc(-c3cc(=O)oc4cc(C)c(O)cc34)oc12` is “inactive”; for `CCOC(=O)c1c(C)[nH]c2c1-c1ccccc1C(=O)C2=O` it is 1.19 µM (active); for `O=C(Nc1nnc(S(=O)(=O)N2CCOCC2)s1)c1cccc(Br)c1` it is “inactive”. Under `Oc1c(Cl)cc(Cl)c(Cl)c1Cc1c(O)c(Cl)cc(Cl)c1Cl` stands “inactive”.
